Screening data (PubChem BioAssay)
PLK1 PBD block – blocks phosphopeptide binding to human PLK1 polo-box domain. P53350. Plk1 PBD binding of FITC phosphopeptide, fluorescence polarization. Potency, µM, most hits filed as inhibitors. 2.8% of 360,000 active. AID 720504; note: series mostly up to about 57 µM; nearly all actives have a fitted effect of over 65% in size
ALOX12 inh – ALOX12 (human) lipoxygenase inhibition. purified 12hLO, xylenol orange hydroperoxide absorbance. Potency, µM (doses to about 108 µM), usual class: inhibitors. 1.1% of 580,000 active. AID 1671190
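Purified human 12hLO at 150 nM in 25 mM Hepes, 0.01% Triton X-100, pH 7.0, preincubated 15 min at room temperature with compound. Reaction started with 40 uM arachidonic acid, 30 min at room temperature. Hydroperoxide measured by Fe-xylenol orange, 573/405 nm absorbance ratio.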
VDR inh – inhibitors of human vitamin D receptor; P11473; VDR-SRC2-3 peptide fluorescence polarization, 2 h; Potency, µM, actives largely listed as inhibitors; 0.93% of 400,000 active; AID 504847
Target sequence (P11473 whole entry, looked up): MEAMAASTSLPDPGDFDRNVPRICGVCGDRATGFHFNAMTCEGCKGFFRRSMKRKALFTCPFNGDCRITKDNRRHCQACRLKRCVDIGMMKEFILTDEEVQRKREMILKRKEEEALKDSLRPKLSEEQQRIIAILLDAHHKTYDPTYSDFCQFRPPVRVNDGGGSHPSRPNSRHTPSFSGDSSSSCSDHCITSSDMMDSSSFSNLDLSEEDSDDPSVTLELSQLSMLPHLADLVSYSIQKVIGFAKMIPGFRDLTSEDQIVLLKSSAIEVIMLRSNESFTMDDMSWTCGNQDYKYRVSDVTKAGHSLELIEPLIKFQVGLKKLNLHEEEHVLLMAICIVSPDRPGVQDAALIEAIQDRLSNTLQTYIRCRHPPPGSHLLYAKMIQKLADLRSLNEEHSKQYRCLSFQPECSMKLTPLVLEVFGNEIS
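Two reagent solutions held at 4 deg C in the dark were dispensed, compounds pinned at 23 nl, and the mixture incubated 2 h at room temperature. Read-out: fluorescence polarization of VDR–SRC2-3 peptide binding.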
Sfp inh – blocks B. subtilis Sfp PPTase activity; Q9F4F7; Biochemical Sfp PPTase activity, qHTS; Potency, µM, most hits filed as inhibitors; 3.5% of 310,000 active;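 note: the enzyme is Sfp with the accession as filed and its product quenches rhodamine fluorescence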
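With Hepes-Na pH 7.6 buffer containing 10 mM MgCl2, Sfp (15 nM) modified BHQ-2-YbbR (12.5 uM) using rhodamine-CoA (5 uM). Two reads 30 minutes apart at 525/598 nm yielded each well's rate.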
Each line names hits and unclear results; the compound was inactive in the other large screens; ! = not confirmed by another sample. A selection: hits, their analogues and other compounds. The true share with any hit is near 4.2%. Calls come from the whole dose curve; as a rule, active = well fitted curve in the direction sought with a large enough effect; inconclusive = small, poorly fitted or top-dose-only effect, or another doubt; inactive = no such curve, though single readings can be large; an effect the other way counts as inactive or inconclusive.

COCCn1c(SC(C(=O)Nc2cc(C)ccc2OC)c2ccccc2)nnc1-c1ccc(Cl)cc1 (configuration not stated)	none
Cc1ccc(C(C)(C)NC(=O)C2CCC(=O)N(CC3CCCCC3)C2)cc1 (configuration not stated)	PLK1 PBD block 26.7µM
COc1ccccc1CCNC(=O)COc1cccc2c1OC(C)(C)C2	none (no result: Sfp inh)
CC(=O)NCC(=O)OCC(=O)N1c2ccccc2Sc2ccccc21	none
COC(=O)CC(NC(=O)CNC(=O)c1ccc(N2CCCC2=O)cc1)c1ccccc1Cl (configuration not stated)	none (no result: PLK1 PBD block, VDR inh, Sfp inh)
COc1cc(C(=O)NC(=S)NNC(=O)[C@H]2C[C@@H]2c2ccccc2)cc(OC)c1OC	ALOX12 inh 31.6µM
COc1ccc(S(=O)(=O)N(C)CC(=O)NC2CCCCC2)cc1Cl	none
Cc1ccc2nc(N(CCCN(C)C)C(=O)c3ccc(S(=O)(=O)N(C)C)cc3)sc2c1	none
COc1ccc(OC)c(NC(=O)c2cccc(S(=O)(=O)N(Cc3ccccc3)c3ccccc3OC)c2)c1	none
COc1cccc(/C=C2\N=C(C3CCCCC3)OC2=O)c1OC	VDR inh 32µM
CCCCNC(=O)COC(=O)c1c2c(nc3ccccc13)/C(=C\c1cccs1)CC2	ALOX12 inh inconclusive (no result: Sfp inh)
S=c1nc(COc2ccccc2)[nH]c2ccccc12	Sfp inh 31.6µM
O=C(NNC(=O)c1ccc(F)c(S(=O)(=O)N2CCOCC2)c1)c1ccc([N+](=O)[O-])cc1	ALOX12 inh inconclusive (no result: Sfp inh)
CNC(=O)C(Sc1nc(C)nc2c1oc1ccccc12)C(C)=O (configuration not stated)	ALOX12 inh inconclusive, Sfp inh 50µM
CCc1ccc2nc(N(CCN(C)C)C(=O)c3ccc4ncsc4c3)sc2c1	ALOX12 inh 35µM, VDR inh 71µM
CCOc1ccc(C(=O)Nc2nnc(S(=O)(=O)Nc3ccccc3)s2)cc1	none (no result: PLK1 PBD block, Sfp inh)
COC(=O)C(C)NC(=O)N1CCC2(CC1)NC(=O)c1ccccc1O2 (configuration not stated)	none (no result: PLK1 PBD block, VDR inh, Sfp inh)
O=C(O)CCCN1C(=O)/C(=C\C(Cl)=C\c2ccccc2)SC1=S	PLK1 PBD block 10.6µM
CCOC(=O)c1c(-c2ccc(F)cc2)csc1NC(=O)C1CC=CCC1C(=O)O (configuration not stated)	PLK1 PBD block 24µM, ALOX12 inh inconclusive, VDR inh inconclusive, Sfp inh 40µM
CC[C@]12c3[nH]c4cc(-c5ccco5)ccc4c3CCN1C(=O)[C@@H](CC(=O)NC/C=C(\C)CCC=C(C)C)C[C@@H]2C(=O)N1CCN(C(=O)C2CC2)CC1	ALOX12 inh inconclusive, VDR inh inconclusive (no result: Sfp inh)
CC(C)=CCN1CCN(CCC2=C(C)CCCC2(C)C)CC1CCO (configuration not stated)	ALOX12 inh inconclusive
CCc1nnc(NC(=O)c2ccc(S(=O)(=O)N(CC)Cc3ccccc3)cc2)o1	PLK1 PBD block 3µM
Fc1ccc(Cn2nnnc2C(c2cccs2)N2CCN(C3CCCCC3)CC2)cc1 (configuration not stated)	none
N#C/C(=C\c1cccs1)C(=O)c1ccccc1	PLK1 PBD block 6.7µM
CCN(CC)CCn1c(NCc2cc(OC)ccc2OC)nc2ccccc21	PLK1 PBD block 27µM, ALOX12 inh inconclusive, VDR inh inconclusive
COc1ccc(C2=CC3=C(Br)C(=O)C(C)(OC(=O)c4cccs4)C(=O)C3=CO2)cc1 (configuration not stated)	PLK1 PBD block 8.4µM, ALOX12 inh 6.3µM
CCOc1ccc(N2CSC(=S)N(c3ccc(OCC)cc3)C2)cc1	Sfp inh 35µM
S=C(NCc1ccco1)Nc1ccc(Oc2ccc(Cl)cc2)cc1	ALOX12 inh inconclusive
Oc1ccc(Cl)cc1-c1cc(-c2ccco2)[nH]n1	PLK1 PBD block 5.3µM, ALOX12 inh inconclusive, Sfp inh 50µM
CCCc1nnc2sc(-c3ccc(CNC(=O)c4cccc(F)c4)cc3)nn12	none (no result: PLK1 PBD block, VDR inh, Sfp inh)
O=P(c1ccccc1)(c1ccccc1)c1nc(-c2ccc(Cl)cc2)oc1N1CCOCC1	PLK1 PBD block 24µM!, VDR inh inconclusive, Sfp inh inconclusive
Oc1ccc(Br)cc1-c1cc(-c2ccco2)[nH]n1	ALOX12 inh inconclusive
O=C(CSc1ccc(S(=O)(=O)N2CCOCC2)cn1)Nc1ccc(OC(F)F)cc1	none (no result: Sfp inh)
FC(F)(F)c1ccccc1NC(=S)Nn1cnnc1	PLK1 PBD block 9.47µM, VDR inh inconclusive, Sfp inh 20µM
COc1ccccc1-n1c(SCC(=O)Nc2ccc(C)cc2)nc(O)cc1=O	ALOX12 inh 0.316µM!
COc1ccc(C(C(=O)NC2CCCC2)N(CCN(C)C)C(=O)c2snc(C(N)=O)c2N)cc1 (configuration not stated)	none
Cc1ccc(/C=C2/NC(=O)N(Cc3ccccc3F)C2=O)s1	none
Cc1cccc(C)c1-n1cccc1/C=C1/C(=N)N2C(=NC1=O)SN=C2S(C)(=O)=O	PLK1 PBD block 21µM, ALOX12 inh inconclusive, VDR inh inconclusive
COc1ccc(NS(=O)(=O)c2ccc(C)cc2)c([N+](=O)[O-])c1	PLK1 PBD block 26.7µM, VDR inh inconclusive
Fc1ccccc1CN1CCCCCCC1	ALOX12 inh inconclusive, Sfp inh 56µM
NNS(=O)(=O)c1ccc(N2CCCC2=O)c([N+](=O)[O-])c1	PLK1 PBD block 27µM, ALOX12 inh inconclusive, VDR inh inconclusive, Sfp inh inconclusive
CC(C)(C)C(=O)OCc1cn(-c2ccc(Cl)cc2)nn1	none
NNc1cccc2ncccc12	ALOX12 inh 3.55µM (no result: PLK1 PBD block, VDR inh, Sfp inh)
S=C(Nc1ccccc1)Nc1ccccc1Br	none
COc1ccc(NC(=O)Cn2c(C(C)C)nc(C)cc2=O)cc1Cl	none
OC1(CN2CCN(c3nccs3)CC2)CNCCOC1 (configuration not stated)	ALOX12 inh 10µM (no result: PLK1 PBD block, VDR inh, Sfp inh)
CCN(CC)C(=O)c1cc([N+](=O)[O-])cc2c1-c1ccc([N+](=O)[O-])cc1C2=C(C#N)C#N	PLK1 PBD block 9.5µM, ALOX12 inh inconclusive, VDR inh 25µM, Sfp inh 71µM
O=C(NCc1ccco1)C1Cc2c(-c3ccccc3Oc3ccccc3)ccnc2O1 (configuration not stated)	none (no result: VDR inh, Sfp inh)
O=P(c1ccccc1)(c1ccccc1)c1nc(-c2ccccc2)oc1N1CCOCC1	none
CCc1ccc(CNC(=O)CSCc2cnn(-c3ccccc3)c2-n2cccc2)cc1	none (no result: PLK1 PBD block, Sfp inh)
S=C(NCCc1ccccc1)Nc1cccc2cnccc12	PLK1 PBD block inconclusive, Sfp inh 50.1µM
COc1ccc(-c2ccc(C(=O)C3CC3)cc2)cc1	none
CC(C)C(=O)Nc1ccc(-c2nc3cc(Cl)ccc3o2)cc1	none (no result: PLK1 PBD block, VDR inh, Sfp inh)
O=C1/C(=C/c2ccncc2)SC(=S)N1N1CCOCC1	PLK1 PBD block inconclusive, Sfp inh 56µM
CN(C)S(=O)(=O)N1CCC(Oc2cccc(C(=O)NC3CCCCC3)c2)CC1	PLK1 PBD block 15µM, VDR inh inconclusive
CC(/C=N/n1c(-c2ccccc2)n[nH]c1=S)=C\c1ccco1	ALOX12 inh inconclusive, Sfp inh inconclusive
O=C(Nc1cc(F)ccc1F)c1ccccc1-c1ccccc1	none (no result: PLK1 PBD block, VDR inh, Sfp inh)
COc1ccc(NC(=O)CSc2nc3ccccc3c(=O)n2CCNC(C)=O)c(OC)c1	Sfp inh 25µM
CCOc1ccc(/C=C(\C#N)C(=O)Nc2ccccn2)cc1	none
O=C1CC(c2ccco2)CC(O)=C1C=Nc1cc(Cl)cc(Cl)c1 (configuration not stated)	ALOX12 inh inconclusive, Sfp inh 39.8µM
FC(F)(F)c1ccc2nc([C@H]3CCN(C4CCOCC4)C3)[nH]c2c1	none (no result: PLK1 PBD block, VDR inh, Sfp inh)
CC(C)(C)C(=O)NC(=S)Nc1sc2c(c1C(N)=O)CCC2	PLK1 PBD block inconclusive, ALOX12 inh inconclusive, Sfp inh 45µM
